Bioassay records (PubChem BioAssay)
Hits are enriched below; roughly 2.8% of the tested compounds scored in any of these assays.
IP6K1 inh: inhibitors of human IP6K1; Q92551; hit rate 0.81% among 140,000; activity change, % (series mostly up to about 58 µM); IP6K1 kinase, ADP-Glo luminescence, 2 h; active compounds read low; in the data active = activity change below about -25%; note: % is set by controls: 0 for no effect and ±100 for the full control effect
Target sequence (Q92551 whole entry, looked up): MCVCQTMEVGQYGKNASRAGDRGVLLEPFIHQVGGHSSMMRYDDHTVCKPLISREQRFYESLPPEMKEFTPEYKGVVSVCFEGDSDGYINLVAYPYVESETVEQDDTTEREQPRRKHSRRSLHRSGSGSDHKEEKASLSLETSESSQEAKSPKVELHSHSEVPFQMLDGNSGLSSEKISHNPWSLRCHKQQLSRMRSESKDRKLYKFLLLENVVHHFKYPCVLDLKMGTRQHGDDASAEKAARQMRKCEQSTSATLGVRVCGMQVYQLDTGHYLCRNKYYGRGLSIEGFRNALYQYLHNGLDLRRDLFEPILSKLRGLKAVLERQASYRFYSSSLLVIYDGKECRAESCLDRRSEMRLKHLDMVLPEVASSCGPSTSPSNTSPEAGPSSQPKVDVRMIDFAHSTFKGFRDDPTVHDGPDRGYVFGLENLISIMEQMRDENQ
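ADP-Glo luminescence measures ADP made by human IP6K1 during a 2 h RT reaction with ATP/IP6 (mix at 1.3 mM/130 uM); top library doses 57.5 and 19.1 uM final.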
KDM5B inh: KDM5B demethylase inhibition; AID 1347165; Q9UGL1; hit rate 2.6% among 220,000; Potency, µM (doses to about 57.7 µM), hits mostly inhibitors; KDM5B demethylase, FDH-coupled NADH fluorescence (FDH is formaldehyde dehydrogenase); note: potency is the fitted concentration of half-maximal effect; 0% is about no effect; nearly all actives have a fitted effect of over 70% in size
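Compound dilutions met 200 nM (final) KDM5BΔAP for 10 min at room temperature before substrate addition. The substrate mix held 12.5 µM H3K4me3 with cofactors 25 µM α-ketoglutarate and 50 µM Fe²⁺. NADH signal gain over 30 min defined activity.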
An asterisk follows results filed as active; ! = not active in a repeat.

What do the screens show for `CCOc1ccc(NC(=O)CSc2nnc(-c3ccncc3)n2-c2ccccc2)cc1`?
IP6K1 inh: 5.5; KDM5B inh: inactive

What do the screens show for `COc1cccc(-c2nccc3c(=O)cc(N4CCOCC4)oc23)c1`?
IP6K1 inh: -3.2; KDM5B inh: 35.5µM*

Results for c1c[nH]c(-c2nc3ncccc3[nH]2)c1 ?
IP6K1 inh: 4.4; KDM5B inh: 141µM*!

Results for CC(C)c1ccc(-c2nn(-c3ccccc3)cc2/C=N/O)cc1 ?
KDM5B inh: inactive

Results for Cc1cc(NC(=O)Cc2ccsc2)ccc1N1CCCC1=O ?
KDM5B inh: inactive

Results for CN1C(=O)c2ccc(NC(=O)Cn3nc4c(cc3=O)CCCC4)cc2C1=O ?
IP6K1 inh: 21.1; KDM5B inh: 28.2µM*

How did COc1ccc(Cn2c(=O)c(C(=O)NCc3cccc(C(F)(F)F)c3)nc3cccnc32)cc1 do in these assays?
IP6K1 inh: -4.4

What do the screens show for `CN1Cc2ccc(Nc3ccccc3)nc2C(C)(C(=O)NCc2ccc3c(c2)OCO3)C1` (centres undefined)?
IP6K1 inh: 7.1; KDM5B inh: 39.8µM*

What do the screens show for `CCOc1ccc(NC(=O)c2ccc(-c3nnc4ccc(NC(=O)C5CC5)cn34)cc2)cc1`?
IP6K1 inh: -4.8; KDM5B inh: inconclusive

How did CCN1CCN(C(=O)c2ccc3nnc(C4CCCC4)n3c2)CC1 do in these assays?
IP6K1 inh: 4.5

What do the screens show for `O=C(NCc1cnccn1)c1ccc(-c2ncc3cnc(C4=CCOCC4)cn23)cc1`?
IP6K1 inh: -8.9; KDM5B inh: 35.5µM*

What do the screens show for `CN(C)C[C@@H]1CN(c2ncccn2)C[C@H]1NC(=O)c1ccc(C#N)cc1`?
IP6K1 inh: 1.2; KDM5B inh: inconclusive

Results for NCc1cccc(-c2cc(C(F)(F)F)ccc2Cl)c1 ?
IP6K1 inh: -7.0; KDM5B inh: 89.1µM*

What do the screens show for `CCC1C(=O)N(C)c2cnc(Nc3ccc(C(=O)NC4CCN(C)CC4)cc3OC)nc2N1C1CCCC1` (centres undefined)?
IP6K1 inh: -12.8

How did CN(c1cc(=O)c2ccnc(-c3ccccc3Oc3ccccc3)c2o1)C1CCOCC1 do in these assays?
IP6K1 inh: 16.5; KDM5B inh: inactive

What do the screens show for `c1cn(-c2ccc3ncsc3c2)c(-c2cc3n(n2)CCCNC3)n1`?
IP6K1 inh: -1.2; KDM5B inh: 3.55µM*

How did O=C(C1CCCC1)N1CCN(c2nc3ncccc3o2)CC1 do in these assays?
IP6K1 inh: 6.0; KDM5B inh: 31.6µM*

How did COc1ccc2ncc(C(=O)c3ccc(C)c(C)c3)c(N3CCOCC3)c2c1 do in these assays?
KDM5B inh: inactive

What do the screens show for `CC(=O)Nc1cccc(C(=O)NCc2nnc3ccc(-c4ccccc4)nn23)c1`?
IP6K1 inh: -0.4; KDM5B inh: 31.6µM*

What do the screens show for `CNC(=O)c1cc2cc(-c3c(C)noc3C)nc(-c3cccnc3)c2o1`?
IP6K1 inh: 89.9; KDM5B inh: inconclusive

How did O=C(c1ccc(F)cc1)N1CCCC2(CN[S+](=O)([O-])c3cnccc3N2)C1 (centres undefined) do in these assays?
IP6K1 inh: 28.7

How did O=C(Nc1cccnc1)c1cnc2c(c1)N(Cc1ccccc1)CCC2 do in these assays?
IP6K1 inh: -5.0; KDM5B inh: 35.5µM*

How did CC1(C)[C@H]2CC[C@@H](CNC(=O)c3ccccc3Cl)[C@@H]1C2 do in these assays?
IP6K1 inh: 0.0; KDM5B inh: inactive

Results for COc1ccc(N(Cc2ccccc2)C(=O)c2nc(S(C)(=O)=O)ncc2Cl)cc1 ?
IP6K1 inh: -25.8*; KDM5B inh: inconclusive

Results for CCOC(=O)N1CCC2(CC1)N=C(CCC(C)C)NC2=O ?
IP6K1 inh: 11.5; KDM5B inh: inactive

How did CCCc1noc(-c2ccn3c(CNC(=O)c4cc(F)ccc4F)nnc3c2)n1 do in these assays?
IP6K1 inh: 15.0; KDM5B inh: 31.6µM*

How did Cc1ccc(NC(=O)N2CCc3c(c4ccccc4n3CC3CC3)C2)cc1 do in these assays?
IP6K1 inh: 4.6; KDM5B inh: 22.4µM*

How did COc1cccc(C(CNC(=O)c2ccc(S(=O)(=O)Nc3ccc(C)cc3)cc2)N(C)C)c1 (centres undefined) do in these assays?
KDM5B inh: inactive

How did O=C(c1ccc(-c2ncc3cnc(-c4cccc(F)c4)cn23)cc1)N1CCc2cccnc21 do in these assays?
IP6K1 inh: -17.4; KDM5B inh: inconclusive

What do the screens show for `CCN(C(C)C(=O)Nc1ccc(C)cc1)S(=O)(=O)c1cccc2cc(C)cnc12` (centres undefined)?
KDM5B inh: inactive

Results for Cc1ccc(C(=O)NC2CCN(c3cc(-c4ccc(F)cc4)[nH]n3)C2)cc1 (centres undefined) ?
IP6K1 inh: 0.0; KDM5B inh: inconclusive

Results for CNC(=O)N1CCC2(CC1)CC(Cc1ccc(C)cc1)CCO2 (centres undefined) ?
IP6K1 inh: 14.5

Results for Cc1noc(C)c1-c1ccc2c(n1)CN(Cc1ccc(C(F)(F)F)cc1)C(=O)CO2 ?
IP6K1 inh: -6.0; KDM5B inh: inactive

How did Cc1ncc(NC(=O)c2ccc(CN3CCN(C)CC3)c(C(F)(F)F)c2)cc1Nc1nccc(-c2cccnc2)n1 do in these assays?
IP6K1 inh: 1.9

Results for CN(C)C[C@@H]1CN(c2ncccn2)C[C@H]1NC(=O)c1cc(F)ccc1Cl ?
IP6K1 inh: 3.9; KDM5B inh: 31.6µM*

Results for Cc1ccc(C)c(C(=O)N[C@@H]2CN(c3ncccn3)C[C@H]2CN(C)C)c1 ?
IP6K1 inh: 24.2; KDM5B inh: 22.4µM*

Results for CCC(CC)CN1CC2(CCN(C(=O)c3cn4cccnc4n3)CC2)OC1=O ?
IP6K1 inh: 11.1; KDM5B inh: 31.6µM*

How did NCCCCN(Cc1nc2ccccc2[nH]1)[C@H]1CCCc2cccnc21 do in these assays?
IP6K1 inh: -2.0

Results for COC(=O)c1ccc(OC(=O)c2cccs2)c(OC)c1 ?
KDM5B inh: inactive

What do the screens show for `Cn1nc(C(=O)NCc2ccccc2)c2c1-c1ccccc1SC2`?
IP6K1 inh: -22.4; KDM5B inh: inconclusive

What do the screens show for `COCCCn1c(=O)c(C(=O)N2CCN(C(=O)c3ccc(Cl)nc3)CC2)nc2cccnc21`?
IP6K1 inh: 6.4

How did O=c1cc(N2CCOCC2)oc2c(NC3CCOCC3)nccc12 do in these assays?
IP6K1 inh: -18.1; KDM5B inh: 35.5µM*

Results for Cc1ccc([S+](=O)([O-])NC2CCN(c3ccc4nnc(C5CC5)n4n3)C2)cc1 (centres undefined) ?
IP6K1 inh: 2.2

How did COCCn1cc2c3c(cccc31)CN(C(=O)COc1cccc(C)c1)CC2 do in these assays?
IP6K1 inh: 8.6; KDM5B inh: 31.6µM*

How did Cn1ncc2c(C(=O)N3CCN(c4ncccn4)CC3)cc(-c3ccccc3F)nc21 do in these assays?
IP6K1 inh: 2.0

What do the screens show for `Cc1oc(-c2ccccc2)nc1C(=O)OCC(=O)N1CCCCC1`?
KDM5B inh: inactive

What do the screens show for `CC1(COCC2CC2)COc2ccc(C(=O)NCc3ccc4c(c3)OCO4)cc2N1` (centres undefined)?
IP6K1 inh: -5.9; KDM5B inh: inconclusive

What do the screens show for `C[S+](=O)([O-])c1cccc(-c2nccc3c(=O)cc(N4CCOCC4)oc23)c1`?
IP6K1 inh: -0.8; KDM5B inh: 28.2µM*

How did Cc1ccc(NC(=O)c2cc3c(s2)CN(C2CC2)C3)cc1 do in these assays?
IP6K1 inh: 15.1; KDM5B inh: inconclusive

What do the screens show for `CCOc1ccc(-c2cc3n(n2)CCCN(C(=O)Cn2cnc4c2c(=O)n(C)c(=O)n4C)C3)cc1`?
IP6K1 inh: -5.4

How did O=C1CCN(C(=O)[C@@H]2CCCN2Cc2ccc(F)cc2F)CCCCCCN1 do in these assays?
IP6K1 inh: 1.6; KDM5B inh: inconclusive
